Residue numbers refer to the chain shown, from its start.

What all share (experiment): HT-SELEX; high values mean tight binding
Common to all, as to conditions: protein: recombinant; vector His6-GST; dsDNA, one strand shown

The target in one test is T1, SALL4 ZFC4 WT (HT-SELEX) (Mus musculus, UniProt Q8BX22 870-940).
T1 sequence: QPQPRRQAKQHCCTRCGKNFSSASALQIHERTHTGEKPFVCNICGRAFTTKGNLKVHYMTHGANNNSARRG
The method in brief:
(§1)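 Purified recombinant mouse SALL4 zinc finger cluster 4 (residues 870–940, 1 µg) was incubated with library DNA (1.5 µg first cycle, 200 ng later) in 100 µl of 10 mM Tris–HCl pH 7.5, 50 mM NaCl, poly(dI-dC) and DTT for 10 min at room temperature, with Ni2+ bead capture and reselection for up to 6 cycles in triplicate. MiSeq reads were scanned for 6-mers. Binding signal is each canonical k-mer's read fraction as fold change relative to the initial random library.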

Test [1] deals with T2, SALL4 ZFC4 R900W (HT-SELEX) (Mus musculus, UniProt Q8BX22 870-940, R900W).
T2 sequence: T1 sequence with R31W
In short, it runs like this: as §1

Test [2] deals with T3, SALL4 ZFC4 G921D (HT-SELEX) (Mus musculus, UniProt Q8BX22 870-940, G921D).
T3 sequence: T1 sequence with G52D
The method in brief:
as §1

Take ACATGG: the binding signal came to 0.798 ± 0.0238 fold-change vs cycle 0 with SALL4 ZFC4 WT (HT-SELEX), 0.918 ± 0.032 fold-change vs cycle 0 in test [1] and 0.959 ± 0.0218 fold-change vs cycle 0 in test [2].
For TCAGAA the same measures were 1.27 ± 0.0471 fold-change vs cycle 0, 1.37 ± 0.0562 fold-change vs cycle 0 and 1.28 ± 0.0614 fold-change vs cycle 0.
On the same counts, the results for AAGTAT are 2.21 ± 0.135 fold-change vs cycle 0, 2.14 ± 0.158 fold-change vs cycle 0 and 1.87 ± 0.204 fold-change vs cycle 0.
For GCAAAC the same measures were 0.54 ± 0.031 fold-change vs cycle 0, 0.598 ± 0.00737 fold-change vs cycle 0 and 0.718 ± 0.0549 fold-change vs cycle 0.
Turning to CTCGAA, the binding signal in the test with SALL4 ZFC4 WT (HT-SELEX) stood at 0.675 ± 0.0333 fold-change vs cycle 0; in test [1] it was 0.763 ± 0.0367 fold-change vs cycle 0; in test [2], 0.838 ± 0.0207 fold-change vs cycle 0.
As for GATCGA, the binding signal with SALL4 ZFC4 WT (HT-SELEX) worked out at 0.664 ± 0.0531 fold-change vs cycle 0; in test [1] it was 0.763 ± 0.0206 fold-change vs cycle 0; in test [2], 0.91 ± 0.0578 fold-change vs cycle 0.
On the same counts, the results for CCGTAA are 0.687 ± 0.0267 fold-change vs cycle 0, 0.78 ± 0.0395 fold-change vs cycle 0 and 0.825 ± 0.0254 fold-change vs cycle 0.
For CTAAAA the same measures were 1.62 ± 0.0677 fold-change vs cycle 0, 1.63 ± 0.131 fold-change vs cycle 0 and 1.51 ± 0.106 fold-change vs cycle 0.
For AGATGC the same measures were 0.625 ± 0.0322 fold-change vs cycle 0, 0.721 ± 0.0174 fold-change vs cycle 0 and 0.833 ± 0.0268 fold-change vs cycle 0.
Consider GTAGGA, for which the binding signal turned out to be 0.827 ± 0.0404 fold-change vs cycle 0 with SALL4 ZFC4 WT (HT-SELEX), 0.946 ± 0.029 fold-change vs cycle 0 in test [1] and 0.948 ± 0.0466 fold-change vs cycle 0 in test [2].
On the same counts, the results for CTTGCA are 0.697 ± 0.0262 fold-change vs cycle 0, 0.7756 ± 0.00768 fold-change vs cycle 0 and 0.856 ± 0.0345 fold-change vs cycle 0.
For GATGTA the same measures were 1.358 ± 0.0117 fold-change vs cycle 0, 1.425 ± 0.0112 fold-change vs cycle 0 and 1.34 ± 0.0458 fold-change vs cycle 0.
Take ACAGCT: the binding signal with SALL4 ZFC4 WT (HT-SELEX) turned out to be 0.616 ± 0.0411 fold-change vs cycle 0; in test [1], 0.714 ± 0.0328 fold-change vs cycle 0; in test [2] it was 0.811 ± 0.0395 fold-change vs cycle 0.
For AGTTCG the same measures were 0.647 ± 0.0383 fold-change vs cycle 0, 0.741 ± 0.0101 fold-change vs cycle 0 and 0.828 ± 0.0183 fold-change vs cycle 0.
Consider TATTAA, for which the binding signal with SALL4 ZFC4 WT (HT-SELEX) amounted to 5.02 ± 0.457 fold-change vs cycle 0; in test [1], 2.69 ± 0.232 fold-change vs cycle 0; in test [2], 2.25 ± 0.285 fold-change vs cycle 0.
On the same counts, the results for CTTAAC are 1.38 ± 0.0537 fold-change vs cycle 0, 1.58 ± 0.0426 fold-change vs cycle 0 and 1.42 ± 0.0747 fold-change vs cycle 0.
On the same counts, the results for ACGTAC are 0.714 ± 0.0363 fold-change vs cycle 0, 0.825 ± 0.0331 fold-change vs cycle 0 and 0.862 ± 0.022 fold-change vs cycle 0.
For ATTTCA the same measures were 2.56 ± 0.117 fold-change vs cycle 0, 1.87 ± 0.0758 fold-change vs cycle 0 and 1.7 ± 0.117 fold-change vs cycle 0.
With ACACAC, the values for the binding signal (with SALL4 ZFC4 WT (HT-SELEX); in test [1]; in test [2]) were 0.701 ± 0.0589 fold-change vs cycle 0, 0.815 ± 0.0148 fold-change vs cycle 0 and 0.903 ± 0.0448 fold-change vs cycle 0, respectively.
On the same counts, the results for CTTGCC are 0.3123 ± 0.00236 fold-change vs cycle 0, 0.384 ± 0.0251 fold-change vs cycle 0 and 0.501 ± 0.0709 fold-change vs cycle 0.
For the sequence ATTAGG, the binding signal in the test with SALL4 ZFC4 WT (HT-SELEX) came to 1.38 ± 0.0909 fold-change vs cycle 0; in test [1], 1.48 ± 0.0913 fold-change vs cycle 0; in test [2], 1.4 ± 0.0983 fold-change vs cycle 0.
For CCATTC the same measures were 0.803 ± 0.0377 fold-change vs cycle 0, 0.923 ± 0.0207 fold-change vs cycle 0 and 0.938 ± 0.0225 fold-change vs cycle 0.
Regarding GTTGTA, the binding signal in the test with SALL4 ZFC4 WT (HT-SELEX) is 1.18 ± 0.0293 fold-change vs cycle 0; in test [1] it was 1.31 ± 0.0256 fold-change vs cycle 0; in test [2] it was 1.28 ± 0.0242 fold-change vs cycle 0.
Take GAAGAA: the binding signal in the test with SALL4 ZFC4 WT (HT-SELEX) came to 1.38 ± 0.0779 fold-change vs cycle 0; in test [1] it was 1.56 ± 0.142 fold-change vs cycle 0; in test [2], 1.41 ± 0.156 fold-change vs cycle 0.
For AGGTTC the same measures were 0.828 ± 0.0497 fold-change vs cycle 0, 0.972 ± 0.0561 fold-change vs cycle 0 and 1.02 ± 0.0282 fold-change vs cycle 0.
Regarding ATTCGG, the binding signal with SALL4 ZFC4 WT (HT-SELEX) amounted to 0.592 ± 0.0176 fold-change vs cycle 0; in test [1] it was 0.669 ± 0.0177 fold-change vs cycle 0; in test [2] it was 0.753 ± 0.0617 fold-change vs cycle 0.
For GACCCA the same measures were 0.39 ± 0.0219 fold-change vs cycle 0, 0.467 ± 0.00775 fold-change vs cycle 0 and 0.59 ± 0.0677 fold-change vs cycle 0.
For GGTACC the same measures were 0.421 ± 0.0151 fold-change vs cycle 0, 0.521 ± 0.0308 fold-change vs cycle 0 and 0.608 ± 0.0352 fold-change vs cycle 0.
On the same counts, the results for CAAGAA are 1.26 ± 0.0324 fold-change vs cycle 0, 1.43 ± 0.0703 fold-change vs cycle 0 and 1.35 ± 0.104 fold-change vs cycle 0.
For the sequence AGAGAA, the figures for the binding signal (with SALL4 ZFC4 WT (HT-SELEX); in test [1]; in test [2]) were 1.42 ± 0.0467 fold-change vs cycle 0, 1.64 ± 0.0726 fold-change vs cycle 0 and 1.46 ± 0.11 fold-change vs cycle 0, respectively.

Source of the values: PMC9838217, “Structure of SALL4 zinc finger domain reveals link between AT-rich DNA binding and Okihiro syndrome”.
